Experimental data from PubChem BioAssay AID2284125 (EPA ToxCast).
Activity calls are given as the source filed them. Rule for the calls: active = hit-call score of the fitted dose curve at least 0.9, where 1 is the maximum; inactive = score below 0.9.

The molecules below were run against Beta-2 adrenergic receptor (Homo sapiens) (UniProt P07550) (assay: ERF_FR_GPCR_hADRB2: Eurofins (ERF) G Protein-Coupled Receptor (GPCR) Radioligand Binding LeadHunter Assay for human Adrenoceptor Receptor beta2 Antagonism, conducted at France lab site).
Sequence of Beta-2 adrenergic receptor (Homo sapiens) (P07550 whole entry, looked up): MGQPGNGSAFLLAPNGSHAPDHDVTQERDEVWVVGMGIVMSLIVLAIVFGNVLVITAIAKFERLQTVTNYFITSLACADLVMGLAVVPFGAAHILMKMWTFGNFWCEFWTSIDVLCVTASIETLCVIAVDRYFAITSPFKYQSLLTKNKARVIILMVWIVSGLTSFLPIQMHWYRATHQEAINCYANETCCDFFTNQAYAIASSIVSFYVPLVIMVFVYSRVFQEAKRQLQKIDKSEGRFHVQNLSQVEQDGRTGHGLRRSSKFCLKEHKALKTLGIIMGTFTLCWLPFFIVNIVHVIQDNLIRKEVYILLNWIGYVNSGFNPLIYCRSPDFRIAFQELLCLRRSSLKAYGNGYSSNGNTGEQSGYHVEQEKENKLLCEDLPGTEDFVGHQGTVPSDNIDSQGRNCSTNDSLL
Procedure: ERF_FR_GPCR_hADRB2 is a biochemical, single-readout assay that uses extracted gene-proteins in a cell-free assay. Measurements were taken 2 hour after chemical dosing in a 96-well plate. See beta2 Human Adrenoceptor GPCR Binding (Antagonist Radioligand) Assay, Cerep.ERF_FR_GPCR_hADRB2 is an assay component calculated from the ERF_FR_GPCR_hADRB2 assay. It is designed to measure radioligand binding using a type of binding reporter as detected by scintillation counting with radiometry technology.Data from the assay component ERF_FR_GPCR_hADRB2 was analyzed at the assay endpoint, ERF_FR_GPCR_hADRB2, in the positive analysis fitting direction relative to DMSO as the negative control and baseline of activity. Using a type of binding reporter, loss-of-signal activity can be used to understand changes in binding as they relate to gene ADRB2. To generalize the intended target to other relatable targets, this assay endpoint is annotated to the gpcr intended target family, where the subfamily is adrenoceptor.
Human cells are incubated for 60 minutes in room temprature, using [3H](-)CGP 12177 ligand at 0.3 Kd (nM) with ICI 118551 control inhibitor.Test Sample Requirements: Minimum for 1) Screen: 60 ul of 10 mM stock -OR- 1 mg (pre-weighed) for […] uM final testing. 2) Dose Response: 90 ul of 10 mM stock -OR- 1 mg (pre-weighed) for a top concentration at 10 uM.
With `COc1cc(CCC(=O)CC(=O)CCc2ccc(O)c(OC)c2)ccc1O` the outcome was “inactive”.
In the case of `O=C(/C=C/c1ccc(O)cc1)CC(=O)/C=C/c1ccc(O)cc1`, the AC50 is reported as 3.68 µM (active).
